In PubChem BioAssay (NCATS):
Inconclusive results are not listed. Values without a mark were called inactive. Calls of active or inactive are those of the source. Calls come from the whole dose curve; as a rule, active = well fitted inhibition curve with a large enough effect; inconclusive = small, poorly fitted or top-dose-only effect; inactive = flat fitted curve, though single readings scatter.

Assay: P-glycoprotein substrates identified in KB-8-5-11 adenocarcinoma cell line, qHTS therapeutic library screen (AID 1346987); note: nearly all actives have a fitted effect of over 65% in size
Conditions: KB-8-5-11 (P-gp overexpressing) viability, CellTiter-Glo, 72 h; series mostly up to 44.5 µM; activity change, negative = cytotoxicity: at the top concentration
Method in brief: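 Compounds are pinned in dose-response onto KB-8-5-11 cells (500 cells/well, colchicine-free medium) and left 72 h at 37 degree C. CellTiter-Glo luminescence then yields AC50 values.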
% is set by controls: 0 for no effect and ±100 for the full control effect; potency is the fitted concentration of half-maximal effect.

SMILES | activity change, negative = cytotoxicity | Potency | outcome
CC(C)=CCCC1(C)C2CCC1(C)C(O)C2 (stereo not given) | -16.2% | – | –
C/C=C/C=C/C=C/C(=O)O[C@@H]1C=C2COC(=O)[C@]2(O)[C@@]2(C)CCCC(C)(C)[C@H]12 | -7.86% [at 17.3 µM] | – | –
O=C(Nc1ccnc(NC(=O)C2CC2)c1)c1c(Cl)cccc1Cl | – | 8.2 µM (active) | –
CCOC(=O)c1cnc2ccc(-c3cncc(NS(=O)(=O)c4ccccc4)c3)cn12 | – | 4.11 µM (active) | –
c1ccc2c(CCC3CCNCC3)c[nH]c2c1 | -7.19% | – | –
COc1ccc(NC(=O)c2ccc(C(=N)N(C)C)cc2)c(C(=O)Nc2ccc(Cl)cn2)c1 | -11.6% | – | –
COc1ccc(CCN(C)CCCOc2nsc(-c3ccccc3)n2)cc1OC | -12.1% | – | –
Cc1ccc(C(=O)Nc2ccc(CN3CCN(C)CC3)c(C(F)(F)F)c2)cc1C#Cc1cnc2[nH]ncc2c1 | – | 20.6 µM (active) | –
CCCCCCCCCCCCCCCCCC(=O)[O][Al] | -2.19% | – | –
Cc1ccccc1C(C(=O)NC1CCCCC1)N(C(=O)Cn1cnc2ccccc21)c1cccc(F)c1 (stereo not given) | – | 23.1 µM (active) | –
C/C=C(\C)C(=O)OC1C[C@@]2(COC(C)=O)O[C@H]2/C=C\[C@@]2(C)O[C@@H]2[C@H]2OC(=O)C(COC(C)=O)=C12 (stereo not given in full) | -0.966% [at 17.3 µM] | – | –
CCC(CN)CC(C)CCNCC(O)CNCC(C)CC(CC)CN (stereo not given) | -0.731% | – | –
COC[C@H](c1ccc(C(F)(F)F)cc1)N1CCN(C2(C)CCN(C(=O)c3c(C)ncnc3C)CC2)C[C@H]1C | -7.33% | – | –
C[C@H](CSC(=O)c1ccccc1)C(=O)N1C[C@@H](Sc2ccccc2)C[C@H]1C(=O)O | 8.82% | – | –
Cn1cc(-c2ccc(F)c(C(F)(F)F)c2)nc1C1CCN(c2ncnc3[nH]ncc23)CC1 | 4.47% [at 17.3 µM] | – | –
O=C(NCCCNC(=O)c1ccc[nH]c1=O)c1cc(-c2ccccc2)on1 | -19.4% | – | –
Cc1ccc(-c2cn3c4c(sc3n2)CCCC4)cc1 | -19% | – | –
C/C=C/C1=CC2=C(CO1)C(=O)C(C)(OC(=O)c1c(C)cc(O)cc1OC)C(O)C2 (stereo not given) | – | – | inactive
Fc1ccc2[nH]ccc2c1-c1nc(N2CCOCC2)c2sc(CN3CCN(CC4CC4)CC3)cc2n1 | – | 20.6 µM (active) | –
COc1ccccc1-c1ccc(-c2cn(C(=O)N3CCCCC3Cc3ccccc3)nn2)cc1 (stereo not given) | -13.4% | – | –

SMILES | activity change, negative = cytotoxicity | Potency | outcome
N#Cc1ccc(-c2ccc(S(=O)(=O)Nc3cccc(N)n3)cc2)cc1 | -22% | – | –
C[C@@H]1O[C@@H](O[C@H]2[C@@H](OC(=O)[C@]34CCC(C)(C)CC3C3=CCC5[C@@]6(C)C[C@H](O)[C@H](O[C@@H]7O[C@H](CO)[C@@H](O)[C@H](O)[C@H]7O[C@@H]7OC[C@@H](O)[C@H](O)[C@H]7O)[C@@](C)(C(=O)O)C6CC[C@@]5(C)[C@]3(C)CC4)OC[C@H](O)[C@@H]2O)[C@H](O)[C@H](O)[C@H]1O[C@@H]1OC[C@@H](O)[C@H](O)[C@H]1O (stereo not given in full) | – | – | inactive [at 9.29 µM]
COc1cc2c(cc1OCCCN1CCCC1)N=C(N)C21CCC1 | 6.8% | – | –
CC(C)NC(=O)COc1cccc(-c2nc(Nc3ccc4[nH]ncc4c3)c3ccccc3n2)c1 | – | 8.2 µM (active) | –
O=C(C1CCCCC1)N(CCN1CCN(c2ccccc2O)CC1)c1ccccn1 | -25.9% | – | –
C[C@@H](NC(=O)c1ccc(C#Cc2cccc(F)c2)cn1)C(C)(C)O | -12.1% | – | –
COc1cc2c(Nc3cc(F)c(Cl)c(Cl)c3)ncnc2cc1OCC1CCCN(C)CCC1 | – | 16.4 µM (active) | –
C=C(C(=O)O)[C@@H]1CC=C(CCC(C)=O)[C@@H](C)CC1 | -0.516% | – | –
CC(C)CCNc1ncccc1C(=O)N1CCN(Cc2ccccc2)CC1 | -22.2% | – | –
CCOc1ccc(Cc2nc(-c3c(C)nc4ccccn34)cs2)cc1 | – | 0.0184 µM (active) | –
COC(=O)C(Cc1ccc(OCCn2c(=O)sc3cc(C(=O)c4ccccc4)ccc32)cc1)C(=O)OC | – | – | inactive
COc1cc(N2CCC(N)CC2)ccc1Nc1ncc(Cl)c(-c2c[nH]c3ccccc23)n1 | – | 4.11 µM (active) | –
CCCC(CCC)C(N)=O | 0.374% | – | –
Nc1ncnc2c1c(-c1ccc(Cl)cc1)nn2-c1cccc(-c2cnnn2Cc2cccc(-c3ccccc3)c2)c1 | – | 16.4 µM (active) | –
CC(=O)N[C@@H](C=O)[C@H](O)[C@H](O)[C@@H](O)CO | -14.5% | – | –
O=C(NCC1CCN(Cc2cccc(Cl)c2)CC1)[C@@H]1CCCN(c2ncnc3c2nc2n3CCCC2)C1 | -5.04% | – | –
Cn1nc(C(C)(C)C)cc1C(=O)N[C@@H](Cc1cccc(Cl)c1)C(=O)NCC#N | -14.7% | – | –
CCC(C)C(=O)O[C@H]1[C@@H](OC(=O)c2ccoc2)C[C@](C)(O)[C@]23OC(C)(C)[C@H](C[C@H](OC(=O)c4ccoc4)[C@]12COC(C)=O)[C@H]3OC(C)=O (stereo not given in full) | -7.52% [at 17.3 µM] | – | –
Cc1cc(OCCCS(C)(=O)=O)cc(C)c1-c1cccc(COc2ccc(C3=CC(=O)NS3=O)cc2)c1 (stereo not given) | -17.9% | – | –
COc1cc2nc(C3CC3)nc(N3CCN(c4ccccc4OC)CC3)c2cc1OC | – | 20.6 µM (active) | –
